The record followed here is PubChem BioAssay (NCI).

The nature of this assay: NCI Yeast Anticancer Drug Screen. Data for the rad14 strain (AID 159).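 Further: 0% = growth of vehicle-treated control cultures.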 The following applies: S. cerevisiae rad14 strain growth inhibition, stronger effect = higher value. The method, then: Growth inhibition of yeast strains with defined genetic alterations is measured as a screen for potential anti-cancer activity. Selected strains with alterations in DNA damage repair or cell cycle control were exposed to compounds and growth inhibition was measured relative to vehicle treated controls. The strain used in this assay is rad14

The panel holds about 79,000 compounds, 15% with a hit somewhere; the sample as a whole holds those more often. Active and inactive are the calls of the source. No stated cut-off is given here; in the data, active means growth inhibition above about 70%; inactive means the rest.

With `CN(C)CC1CCCc2ccccc2C1=O` (stereo not given), the growth inhibition was -6% (inactive) (at 1.2 µM); -13% (inactive) (at 3.7 µM); 3% (inactive) (at 11.0 µM); 12% (inactive) (at 33.0 µM); 81% (active) (at 100.0 µM).

Take `Cc1ccc(N=Nc2ccc(O)c(C)c2)cc1`: the growth inhibition is, setting by setting: (at 1.2 µM) 4% (inactive); (at 3.7 µM) -7% (inactive); (at 11.0 µM) 68% (inactive); (at 33.0 µM) 96% (active); (at 100.0 µM) 89% (active).

As for `CCN(CC)CC(O)c1cc(-c2ccc(Cl)cc2)nc2c(-c3ccccc3)cccc12` (stereo not given), the growth inhibition by setting is: (at 1.2 µM) -2% (inactive); (at 3.7 µM) 4% (inactive); (at 11.0 µM) 99% (active); (at 33.0 µM) 98% (active); (at 100.0 µM) 95% (active).

Turning to `Cc1nc2c(ncn2CCO)c(=O)[nH]1`, the growth inhibition was -3% (inactive) (at 1.2 µM); 6% (inactive) (at 3.7 µM); 11% (inactive) (at 11.0 µM); -5% (inactive) (at 33.0 µM); -2% (inactive) (at 100.0 µM).

For `Oc1ccc(C=Nc2ccccc2O)cc1`, the growth inhibition was 17% (inactive) (at 1.2 µM); 16% (inactive) (at 3.7 µM); 20% (inactive) (at 11.0 µM); 25% (inactive) (at 33.0 µM); 38% (inactive) (at 100.0 µM).

On to `CN(N=O)C(=O)N[C@@H](C=O)[C@@H](O)[C@H](O)[C@H](O)CO`, for which the growth inhibition is, setting by setting: (at 1.2 µM) -1% (inactive); (at 3.7 µM) -3% (inactive); (at 11.0 µM) -2% (inactive); (at 33.0 µM) -2% (inactive); (at 100.0 µM) -4% (inactive).

Regarding `Cc1cc(C(C)(C)CC(C)(C)C)cc(O)c1O`, the growth inhibition reads like this: (at 1.2 µM) -7% (inactive); (at 3.7 µM) 9% (inactive); (at 11.0 µM) 80% (active); (at 33.0 µM) 93% (active); (at 100.0 µM) 97% (active).

Take `On1cnc(=S)c2[nH]cnc21`: the growth inhibition (at 1.2 µM) was -32% (inactive); the growth inhibition (at 3.7 µM) is -26% (inactive); the growth inhibition (at 11.0 µM) was -34% (inactive); the growth inhibition (at 33.0 µM) is -28% (inactive); the growth inhibition (at 100.0 µM) is -14% (inactive).
